Only some compounds are listed: those with a hit (about 9.2% of all), similar ones and a draw of the others.
FLuc counter: counter-screen for miR-21 project: firefly luciferase inhibitors or activators | purified FLuc, Km substrates, luminescence inhibition | 360,000 compounds, 6.9% hits | Potency, µM (doses to about 57.5 µM), without a hit: top-dose activity change, negative = inhibition, usual class: inhibitors | P08659 | AID 588342;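 further: plate controls were vehicle for no effect and reference inhibitor for full effect; nearly all actives have a fitted effect of over 55% in size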
Target sequence (P08659 whole entry, looked up): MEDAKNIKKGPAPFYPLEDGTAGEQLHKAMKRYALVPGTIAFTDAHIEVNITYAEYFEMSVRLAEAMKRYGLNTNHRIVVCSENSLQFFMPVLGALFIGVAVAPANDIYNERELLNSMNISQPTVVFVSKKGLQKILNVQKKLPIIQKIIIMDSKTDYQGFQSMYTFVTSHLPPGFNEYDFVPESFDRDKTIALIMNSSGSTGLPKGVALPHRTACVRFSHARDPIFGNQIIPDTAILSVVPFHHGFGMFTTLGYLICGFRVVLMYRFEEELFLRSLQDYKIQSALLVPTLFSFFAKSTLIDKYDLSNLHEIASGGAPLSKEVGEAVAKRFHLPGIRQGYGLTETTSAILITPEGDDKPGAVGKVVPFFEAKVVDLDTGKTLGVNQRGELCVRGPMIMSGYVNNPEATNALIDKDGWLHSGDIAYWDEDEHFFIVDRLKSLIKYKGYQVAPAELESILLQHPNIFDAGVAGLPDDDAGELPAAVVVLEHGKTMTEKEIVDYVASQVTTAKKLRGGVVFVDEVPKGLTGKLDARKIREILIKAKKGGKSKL
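Biochemical qHTS of compounds, final roughly 60 µM downward over six points, against 10 nM purified firefly luciferase using Km concentrations of substrates (10 uM D-luciferin, 10 uM ATP) in Tris acetate pH 7.5 buffer; luminescence output.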
SMN2 splice enh: enhancers of SMN2 splice variant expression; Potency, µM (series often up to 46.1 µM), for inactives: at the top dose activity change, positive = activation, usual class: activators; HEK293 SMN2-luciferase splicing reporter, luminescence, 30-36 h; 210,000 compounds, 2.8% hits; further: % of control where 0% means no effect; nearly all actives have a fitted effect of over 55% in size
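HEK293 cells carry an SMN2 […]–luciferase reporter in which exon 7 inclusion puts luciferase in frame. Cells were plated 10-12 h before compound addition, then incubated 30-36 h at 37C. ONE-Glo luminescence was read; sodium butyrate at 4.5 mM final served as control.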
ELG1 DNA repair: ELG1-dependent DNA repair inhibition; Potency, µM (top dose mostly 46.1 µM), inactives show at the highest dose activity change, negative = inhibition, hits mostly inhibitors; HEK293T ELG1-luciferase reporter, luminescence, 16 h; DNA damage induced by 5-fluorouridine; 330,000 compounds, 2.3% hits; further: on the % scale 0 is the no-effect control and ±100 the full control effect; nearly all actives have a fitted effect of over 55% in size
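Cells (2,000 per well) received 5-fluorouridine plus test compound or DMSO and were incubated 16 hr at 37 °C, 5% CO2. Luciferase activity was read by luminescence 30 min after ONE-Glo addition; signal suppression marked inhibition of damage-induced ELG1 function.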
NPC1 promoter act: NPC1 promoter activation; Huh7 NPC1 promoter luciferase reporter, 24 h; Potency, µM (highest dose often 9.22 µM), inactives show top-dose activation, hits mostly activators; 320,000 compounds, 2.4% hits; AID 485313; further: % of control where 0% means no effect; nearly all actives have a fitted effect of over 60% in size
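Luminescence read-out of NPC1 promoter-driven luciferase in stably transfected Huh7 cells; compounds delivered in DMSO and left 24 h at 37C, 5% CO2, qHTS titration format.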
ELG1 genotox: genotoxicity induction in ELG1-luciferase HEK293T cells. HEK293T ELG1-luciferase reporter, luminescence, 16 h. Potency, µM (titrated, usually from 46 µM), for inactives: at the top dose activity change, positive = activation, usual class: activators. 330,000 compounds, 1.3% hits; further: % of control where 0% means no effect; nearly all actives have a fitted effect of over 60% in size
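DMSO vehicle served as control against compound-treated ELG1-luciferase HEK293T cells; exposure lasted 16 hr at 37 °C and 5% CO2, followed by ONE-Glo luminescence detection after 30 min.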
Rab9 promoter act: Rab9 promoter activation | 320,000 compounds, 2.8% hits | AID 485297 | Potency, µM (doses to about 9.22 µM), for the others: top-dose activation, negative = inhibition, actives largely listed as activators | Huh7 Rab9 promoter-luciferase reporter, luminescence, 24 h; further: % of control where 0% means no effect; nearly all actives have a fitted effect of over 60% in size
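Cells were plated at 1500 per well in reduced-serum medium with 10% FBS and left 2 h. Compound in DMSO was then added for 24 h at 37 °C. Reporter signal was read by luminescence after 10 min with luciferase detection reagent.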
* marks the source's active call; other numbers are inactive results; ? = inconclusive; / = no result given; [ ] = dose if it differs, or a comment. The call rests on the fitted dose curve; in most records, active means well fitted curve in the direction sought with a large enough effect; inconclusive means small, poorly fitted or top-dose-only effect, or another doubt; inactive means no such curve, though single readings can be large; an effect the other way counts as inactive or inconclusive. Potency means the concentration at half of the fitted maximal effect.

SMILES | FLuc counter | SMN2 splice enh | ELG1 DNA repair | NPC1 promoter act | ELG1 genotox | Rab9 promoter act
CC(=O)c1ccc(OCc2cc(C(=O)N3CCCCC3c3cccnc3)no2)cc1 (configuration not stated) | 26.9µM* | / | ? | ? | ? | ?
CC(C)c1nn2c(=O)cc(COC(=O)c3ccccc3NC(=O)COc3ccccc3)nc2s1 | 21.3µM* | / | / | / | / | /
COC(=O)[C@@]1(Cc2ccccc2)[C@H]2c3cc(C(=O)N(C)C)n(CCF)c3C[C@H]2CN1C(=O)c1ccccc1 | / | -9.5% | / | / | / | /
COc1ccc(S(=O)(=O)N2CCC(C(=O)NCCCn3ccnc3)CC2)cc1C | -2.0% | / | 26.8% | -0.2% | -5.1% | -2.9%
CC(C)(C)NC(=O)c1cccc(NC(=O)CSc2ccccc2)c1 | 15.1µM* | -2.8% | -5.9% | 1.3% | -3.5% | 3.4%
Cc1ccc2nc(N(Cc3cccnc3)C(=O)c3ccc4c(c3)OCCO4)sc2c1 | -15.2% | / | / | / | / | /
O=C1CSc2ccc(C(=O)Nc3cccc(S(=O)(=O)Nc4ccc(Br)cc4)c3)cc2N1 | ? | -60.0% | 13µM* | -21.9% | -12.7% | -27.5%
CCc1ccc(C(=O)N2CCN(c3ccc(NC(=O)c4cccnc4)cc3)CC2)cc1 | -0.1% | / | 23.1µM* | -1.5% | -16.4% | 9.8%
COC(CNC(=O)c1cccnc1)OC | 0.4% | / | -1.3% | -5.5% | 0.5% | -2.6%
CC(=O)Nc1c(O)nc(SCC(=O)Nc2ccc(C(C)=O)cc2)[nH]c1=O | ? | ? | ? | ? | 9.2µM* | ?
CCOc1ccc(NC(=O)Cn2cc(S(=O)(=O)NC)c(S(=O)(=O)NC)c2)cc1 | 1.8% | / | / | / | / | /
c1ccc2c(-c3cn4ccccc4n3)c[nH]c2c1 | 12µM* | 14.1µM* | ? | ? | 14.1% | 3.55µM*
COc1ccccc1NC(=O)Nc1nc(CC(=O)N2CCN(c3ccccc3)CC2)cs1 | ? | / | ? | -13.4% | -13.2% | -2.6%
CN(C)CCNC(=O)c1cc2c(s1)-c1ccccc1OC2 | 19µM* | -11.1% | ? | 17.0% | 23.1µM* | 18.0%
CCCOc1ccc(OCCSc2ncccn2)cc1 | 6.75µM* | 15.8µM* | ? | 3.16µM* | 10.3µM* | 3.98µM*
Nc1nc2ccc(C(=O)N3CCCCC3)cc2s1 | -11.2% | / | -2.2% | 1.3% | 8.4% | 0.1%
N#Cc1ccsc1NC(=O)COC(=O)c1ccc(Br)o1 | / | / | ? | / | 4.2% | /
Cc1cc(C(=O)OCC(=O)NCc2ccco2)c(C)n1-c1ccc(F)cc1 | -19.4% | -13.1% | 5.4% | -18.8% | -4.3% | -17.8%
Cc1ccc(C(=O)NCC(=O)OCC(=O)c2cc(C)n(Cc3ccco3)c2C)cc1 | 23.9µM* | / | 20.7% | -1.3% | 6.0% | -2.6%
COc1ccc(-c2nc3c(c4c2C[C@H](c2ccccc2)OC4)CN(C(=O)NCCc2c[nH]c4ccccc24)CC3)c(C)c1 | / | -1.4%[9.22 µM] | / | / | / | /
N=c1c2c(ncn1Cc1ccco1)Oc1ccc3ccccc3c1C2c1ccccc1 (configuration not stated) | -5.3% | -19.2% | 14.6µM* | -3.7% | -2.4% | -5.0%
COCCCNC(=O)c1c(N)n(/N=C/c2ccccn2)c2nc3ccccc3nc12 | 0.1% | -33.3% | 4.61µM* | 1.2% | 1.9% | 0.4%
CCN1CCN(c2oc(-c3ccc(COc4ccccc4C)o3)nc2C#N)CC1 | -7.9% | / | / | / | / | /
O=C(Cc1cccs1)Nc1nnc(SCc2ccc(Br)cc2)s1 | 16.9µM* | -3.0% | ? | -1.0% | 3.4% | -1.1%
CCOC(=O)c1c(NC(=O)CSc2ncnc3ccccc23)sc(C)c1C | 0.7% | -28.0% | 11.6µM* | 0.0% | 4.5% | -4.0%
SMILES | FLuc counter | SMN2 splice enh | ELG1 DNA repair | NPC1 promoter act | ELG1 genotox | Rab9 promoter act
Cc1ccc(C(=O)N2N=C(c3ccc(NS(C)(=O)=O)cc3)CC2c2cccs2)cc1 (configuration not stated) | -0.2% | / | ? | -4.2% | -3.1% | -1.9%
N#Cc1ccsc1NC(=O)COC(=O)c1cc2ccccc2cc1O | 4.26µM* | 22.4µM* | ? | 18.5% | ? | 3.16µM*
COc1ccc(/C=C/C(=O)c2ccccc2O)cc1 | 0.269µM* | / | ? | 18.8% | 16.4µM* | 24.1%
COCCNC(=O)c1ccccc1NC(=O)Nc1ccccc1 | 26.9µM* | 9.4% | 7.4% | -4.5% | -0.1% | 2.4%
COc1ccccc1-n1cnc2cc(NC(=O)c3ccco3)ccc21 | ? | 10µM* | ? | -13.1% | ? | -5.6%
COc1cc2c(cc1OC)/C(=C/c1ccc(Cl)cc1)C(=O)OC2 | 3.7% | -17.1% | -11.7% | -4.6% | 2.5% | -4.7%
CC(=O)N1CCN(S(=O)(=O)c2cccc(C(=O)Nc3nccs3)c2)CC1 | -0.5% | -9.4% | -10.0% | -3.5% | -5.8% | -1.3%
NCCC[C@@H](CC(=O)N[C@@H]1CCCC[C@H]1C(=O)N[C@H](CC(=O)N[C@@H](CCC(=O)O)CC(=O)O)Cc1c[nH]c2ccccc12)NC(=O)C[C@H](Cc1c[nH]c2ccccc12)NC(=O)[C@@H]1CCCC[C@H]1N | / | 7.7% | / | / | / | /
COC(=O)CCn1nc(-c2ccc(C)cc2)c2ccccc2c1=O | -1.1% | / | -2.2% | -3.3% | -1.8% | -14.8%
COc1ccc(-c2cc3ccccc3[nH]2)cc1 | 4.78µM* | / | ? | 3.55µM* | ? | 2µM*
Clc1c(CSc2nc3ccccc3o2)nc2ccccn12 | 1.9µM* | 14.1µM* | ? | 1.58µM* | 2.59µM* | 2µM*
COc1cccc(C2=CC(c3cccc(OC)c3OC(F)F)n3nnnc3N2)c1 (configuration not stated) | -3.9% | -16.0% | ? | 7.9% | -6.8% | -5.2%
CC1CCCCN1C(=S)NC(=O)c1cc(Br)ccc1Cl (configuration not stated) | 4.5% | / | -12.8% | -2.6% | -7.0% | -4.7%
CCOC(=O)N1CCN(C(=O)c2cc3c(s2)-c2ccccc2OC3)CC1 | 1.4% | 1.2% | -7.5% | -0.9% | 2.6% | -5.2%
COc1ccc(Cl)cc1NC(=O)CN(C)CC(=O)Nc1cc(OC)c(OC)c(OC)c1 | -0.6% | / | 18.3µM* | -31.5% | -9.2% | -15.5%
C=CCn1cc(C(=O)NCc2ccco2)c(=O)c2cc(S(=O)(=O)N3CCCCCC3)ccc21 | -7.5% | / | 6.51µM* | 0.1% | 2.1% | 0.1%
O=S(=O)(/C(=C/c1ccc(C(F)(F)F)cc1)c1nc2ccccc2[nH]1)c1ccccc1 | 4.5% | -110.9% | 16.4µM* | -33.7% | -12.1% | -43.5%
FC(F)(F)c1cc(NC2CCCCC2)ccn1 | -8.2% | / | 8.2µM* | 1.5% | -10.2% | -3.3%
CC(C)(C)OC(=O)N1CCC(c2c(C(=O)NCc3ccccc3)cnn2-c2cccc(F)c2)CC1 | -2.3% | / | / | / | / | /
CN(CC(=O)Nc1cccc(F)c1)C(=O)c1cc(-c2ccccc2)nc2ccccc12 | -14.0% | / | ? | -1.8% | -5.2% | -6.0%
O=C(Nc1cc(F)c(Br)cc1F)c1ccc(Cl)cc1 | 2.69µM* | / | ? | 2.24µM* | ? | 1.78µM*

Source: PubChem (National Center for Advancing Translational Sciences (NCATS))
